The values that follow come from PubChem BioAssay AID743356 (Broad Institute, 2014).

Unmarked numbers belong to inactive results.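 Rule for the calls: active = compounds that cut cell viability with a fitted half-maximal dose no more than twice the top valid dose; inconclusive = flat curve inhibiting 30 to 70%, or a poor fit; inactive = the rest, including any rise in viability.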

This test is described as follows: A549 cell cytotoxicity, dose response, cytotoxicity control, luminescence, dry powder, set 10 (AID 743356). Particulars: CellTiter-Glo ATP luminescence, 72 h; at 26 µM unless noted.
For `COc1ccccc1NC(=O)N1CC[C@@H]2[C@@H](CO)N(C)c3ccc(-c4cccc(F)c4)cc3[C@@H]21`, the max inhibition of viability %, hits give high values was -10.1% [at 23.5 µM].

Turning to `COCC(=O)N1CC[C@@H]2[C@@H](CO)N(C)c3ccc(-c4cccc(F)c4)cc3[C@@H]21`, the max inhibition of viability %, hits give high values is -10.3%.

For `CCCCCCCC(=O)N1CC[C@@H]2[C@@H](CO)N(C)c3ccc(-c4cccc(F)c4)cc3[C@@H]21`, the max inhibition of viability %, hits give high values was 20.6% [at 0.006 µM].

Take `CN1c2ccc(-c3cccc(F)c3)cc2[C@H]2[C@H](CCN2C(=O)Nc2ccccc2F)[C@H]1CO`: the max inhibition of viability %, hits give high values was -15.8% [at 23.5 µM].

As to `CC(=O)c1ccc(NCCNC(=O)c2ccc3c(c2)OCO3)cc1`, the max inhibition of viability %, hits give high values was 9.33% [at 0.0007 µM].

Consider `CC(=O)c1ccc(N2CC3(CN(C(=O)c4ccc5c(c4)OCO5)C3)C2)cc1`, for which the max inhibition of viability %, hits give high values was -11.2% [setting not given].

In the case of `CCC(=O)N1CC[C@@H]2[C@@H](CO)N(C)c3ccc(-c4ccc(F)cc4)cc3[C@@H]21`, the max inhibition of viability %, hits give high values was -5.87% [at 0.09 µM].

In the case of `CN1c2ccc(-c3ccc(F)cc3)cc2[C@H]2[C@H](CCN2C(=O)Cc2ccccn2)[C@H]1CO`, the max inhibition of viability %, hits give high values was -16.3%.

For `CC(=O)c1ccc(N2CCN(C(=O)c3ccc4c(c3)OCO4)[C@H](C)C2)cc1`, the max inhibition of viability %, hits give high values is 9.13% [at 12 µM].

For `COc1ccc(NC(=O)N2CC[C@@H]3[C@@H](CO)N(C)c4ccc(-c5ccc(F)cc5)cc4[C@@H]32)cc1`, the max inhibition of viability %, hits give high values is -9.64%.

Regarding `COC(=O)CCCCCCC(=O)N1CC[C@@H]2[C@@H](CO)N(C)c3ccc(-c4cccc(F)c4)cc3[C@@H]21`, the max inhibition of viability %, hits give high values was 8.86% [at 6 µM].

For `COc1ccccc1NC(=O)N1CC[C@@H]2[C@@H](CO)N(C)c3ccc(-c4ccc(F)cc4)cc3[C@@H]21`, the max inhibition of viability %, hits give high values was 13.3% [at 0.0015 µM].

Turning to `CN(C)C(=O)c1ccc(N2CCN(C(=O)c3ccc4c(c3)OCO4)CC2)cc1`, the max inhibition of viability %, hits give high values is 10.1% [at 0.1 µM].

For `CC(C)NC(=O)N1CC[C@@H]2[C@@H](CO)N(C)c3ccc(-c4ccc(F)cc4)cc3[C@@H]21`, the max inhibition of viability %, hits give high values is 12.6% [at 0.05 µM].

Take `CNC(=O)c1ccc(N2CCN(C(=O)c3ccc4c(c3)OCO4)CC2)cc1`: the max inhibition of viability %, hits give high values is -22.9% [at 0.0015 µM].

Regarding `CCCNC(=O)N1CC[C@@H]2[C@@H](CO)N(C)c3ccc(-c4ccc(F)cc4)cc3[C@@H]21`, the max inhibition of viability %, hits give high values was -28.2% [at 0.38 µM].

For the compound `CNS(=O)(=O)c1ccc(N2CCN(C(=O)c3ccc4c(c3)OCO4)CC2)cc1`, the max inhibition of viability %, hits give high values was 21.4% [at 0.003 µM].

Consider `CN1c2ccc(-c3cccc(F)c3)cc2[C@@H]2[C@@H](CCN2C(=O)c2ccc3c(c2)OCO3)[C@H]1CO`, for which the max inhibition of viability %, hits give high values was -9.13%.

Regarding `CN1c2ccc(-c3cccc(F)c3)cc2[C@H]2[C@H](CCN2C(=O)CCCCCCC(=O)O)[C@H]1CO`, the max inhibition of viability %, hits give high values was -12.9%.

Turning to `COc1ccc(NC(=O)N2CC[C@@H]3[C@@H](CO)N(C)c4ccc(-c5cccc(F)c5)cc4[C@@H]32)cc1`, the max inhibition of viability %, hits give high values was -13.8% [at 0.0235 µM].

`COc1ccccc1C(=O)N1CCN(c2ccc(C(C)=O)cc2)CC1`: the max inhibition of viability %, hits give high values was 13.9% [at 0.012 µM].

Take `CN1c2ccc(-c3ccc(F)cc3)cc2[C@H]2[C@H](CCN2C(=O)Nc2cc(F)ccc2F)[C@H]1CO`: the max inhibition of viability %, hits give high values was -3.91% [at 23.5 µM].

As to `CN1c2ccc(-c3cccc(F)c3)cc2[C@@H]2[C@@H](CCN2C(=O)c2ccc3c(c2)OCO3)[C@@H]1CO`, the max inhibition of viability %, hits give high values is -3.11%.

As to `CC(=O)c1ccc(N2CCN(C(=O)c3ccccc3Cl)CC2)cc1`, the max inhibition of viability %, hits give high values is 15.7% [at 0.195 µM].
